About 3,700 (7%) of roughly 53,000 sequences were called active.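 The calls were made as follows: active = gene knockdowns whose robust z-score for IL-1 alpha signal is at least 2 or at most -2, so actives lie on both sides; inactive = the rest.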 The sample as a whole holds a higher share of actives than the screen did.
Experiment: Components of the Cytosolic LPS Sensing Pathway: Gene Identification via Genome-wide siRNA Screen;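 also: robust z of the log signal after scaling to non-targeting control siRNA wells of the plate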
Settings: RAW264.7 macrophages, IL-1a HTRF, actives lie on both sides, screened at 100 nM (by protocol), cells primed 5 h with Pam3CSK4 first
In short: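 RAW264.7; siRNA 100 nM final, RNAiMAX, 48h 37 degrees C; Pam3CSK4 5 h; LipidA + TransIT-TKO 24 h; IL-1a HTRF; CellTiter-Glo viability; robust z vs negative-control median.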

z-score, inactive:
GGCUGAGGAGUGGUACUUUTT against Src -1.13
GGAUUCCUGUACAUAUAUUTT against Ube4b -0.501
GUGUCUCUGUACUUAUUAUTT against Olfr483 0.69
GCCAUAAAACAGAAUCUCATT against Tmco5b -0.309
GGCUUUUGAGAUUGCUAAATT against Mfap3l -0.491
CAAAGCCACCUCGCCCUAUTT against Nkx2-6 -0.0586
GGCCAUGAAUAUGGAGUCCTT against Cptp 0.623
GCACGGAUUAAUGUGAUGATT against Ilk 0.406
GGUAAGAGGAUCCAAGGUGTT against Fam131a 0.0909
GGAUUCACGAGCAUAAGCUTT against 1700020D05Rik -1.31
GGCCAACUGGAGAUAGAUATT against Tamm41 1.19
GGAUGAUGACAUUCACUUATT against Ntan1 -0.619
GGUUCAGUUUGGAAAUGAATT against Rbm26 0.809
CCAAUACUACAUAAUGUCUTT against Abcc12 -0.354
GGAAACAUAACCUUCAAUGTT against Wdr3 1.13
CGUGUGAAGUAAAGAUGUUTT against Mrpl57 0.212
GGUCCAGAUUGCUUAGAUGTT against Zbtb11os1 -0.398
CCUCAGUUAUAGAUGAUCUTT against Rdh11 0.319
GGCAAAAUCUCAUCAGUCCTT against Iqcc -0.131
GGAAGUUUGUAGAGUAUGUTT against Xylt1 -0.187
CCGUCAUCCGAGCAAUCAGTT against Kcnq5 -0.248
GCUUCAGACGUAAUUUACUTT against Morc1 0.751
GGAAAGACCAUUCUGUAUUTT against Vps37d -1.54
CCUUAUAAGAAAGAUAGACTT against Nhlrc2 -0.591
GGAAGGAGAAAGAGUAUGATT against Mnt 0.525
GGAACUCUGGAAUAAUCUGTT against St6galnac2 1.58
GGUGGUGUGUGAUGAGAAUTT against Pabpc6 0.649
GGUUAAUGAGCUCUGUAAATT against Pknox1 -0.508
GCAAAUGUAUUAUGUCCUUTT against Gm5478 0.0907
GGAAAUGAUACCUUACCACTT against Zfp715 0.162
GGAGUUUUGAAUAAACCAATT against Tmc7 -0.2
CCUAGAGCCGUGUGCAUACTT against Plp2 0.891
GGGCUUUAGCCUGAGCGAUTT against Gpc1 -0.916
GGUUCUGGUUGAUAGAGAUTT against 4931428L18Rik 0.373
GGAGUCUUGUAAUGAGCUUTT against Zfp54 0.898
GCGAGAGUCACAAAGUGCATT against Rcc1l 1.35
GGCCAAGAAACAUGCCCUATT against Pbx2 0.168
GGAUUGUUUAUCUGUCUUCTT against Cyp3a44 -1.05
GGACAAGGAACAGAGCCUUTT against Rnf183 -1.27
GGUAACUCUCCUUAGCCAGTT against Klk10 -0.0493
GGCAGUAUUGACUCCUACCTT against 6430548M08Rik -0.973
CGAAAUUGCUGACUCAGAATT against Arl6ip6 0.549
CCUGCUUACCAAAGAAUCCTT against Klf11 -0.884
GGAGAAUGCCCUGAUAUAGTT against Hyal5 1.56
GGAGGACUCAGCACUCUUUTT against E130311K13Rik -0.769
CCGUUUUUGUGGUUCAGUGTT against Plxdc1 0.0355
GGUCAUGGAUCAGAAAGAATT against Hnrnpd 0.297
GGUCAUGAAUUACUAUUCCTT against Cyth2 1.02
GGUGUUGAAAGUCAUUGUGTT against Med27 -0.196
CCAGCAUUAUCCAUAUCAATT against Nat2 0.786
CCAUAAGUUUGAAGAAUCCTT against Glg1 1.45
CGAGAUGAAAUAUACAGAUTT against Trat1 1.12
GGCUAUGUAGAUCUUGUCATT against Cyb5r1 -1.09
GGACAGCUCUCUCCAUACATT against Tlr9 0.653
GGAAUCUAGAAGAAUCAUUTT against Gnao1 -0.42
CGGCAGAUGCAUUCAGGAUTT against Ccdc125 0.0172
GGUGAUGAAAUUUAUUGAGTT against Gpn1 -0.127
CCAGAUGCUAUGCUAGGGATT against Clec4a1 -0.0541
CCUUUGUAGGAACAAUUUATT against Phlda1 0.409
CCCUAGAGAUGGUGGGUCUTT against Olfr934 -0.484
CCUGAAAGAAAAGAAGGACTT against Ptms 0.107
GCUCCUACUGUCCAGCAAUTT against Dusp18 -0.642
CGUGUAGCAAUGAGAUAUUTT against Trpc5 0.162
GGAACUGUGUGUCUUCUCCTT against Kcns3 -1.78
GGCGUAGGGCCAUAUCAUUTT against Olfr109 -0.117
GGUUAUCAGAGGUUUAGUUTT against Oser1 0.23
GGUGUUCGAUGGACGUGAUTT against Bmp1 -0.183
GGGUGGUGGCAUUAAACUUTT against Stk36 1.75
GCAUUAUACCUGUCAAGUUTT against Klk1b1 0.608
GGAGUCACACCUGAAUUGCTT against Cep89 0.129
GGAGAAUUUAGAGCUACCATT against Atg10 -1.56
GGCAAGAAAGAAAGGCCAATT against Rps23 0.00872
GGGACUCGGGCAGUAUUCATT against Tgm5 -0.185
GGUCCUGAAUUUCAUCCUUTT against B4galnt2 0.459
GGAUAUCAAGGGAUCAGACTT against Chchd4 0.00163
GGAGAGAAAAAGUAAUAUCTT against Fgf1 0.843
CCCAGGUGUAUUUUACAUATT against D10Wsu102e -0.00657
GGCCAUUCACGUUUUACUCTT against Ric8b -1.02
CCCUGAAAAUUAUCGAGCGTT against Galnt18 -0.493
GGGUGUUUUUAAGUGUCCCTT against Zfp574 0.475
CGAUGGUGAUUCCCAUGUUTT against Olfr996 0.529
CCUACAGCCACCUAAUAGATT against Olfr1196 -0.346
GGGAAGAAAGACUCAAACUTT against Dcdc2a 0.919
CCAGAUUGUCACUUGCUACTT against Skint3 1.25

z-score, active:
GGAAACUCCCUGAACCGGATT against Zcrb1 2.26
GCUAUCAAAGCUAAUACAUTT against Mrps9 3.41
CAGCAUCUUUGAUUGUCUGTT against Tssc4 2.15
GUAUGUUCAUAUGGUUUUCTT against Swi5 2.33
GCAAGCACGUCAGAAUCUCTT against Pln 2.32
CCUAGGGACAUUGGUUAUUTT against Sema4f 2.16
CGGACACACAGUUGAUCCGTT against Cct6b -2.15
CCUGAAAACCAUGCAAUACTT against Tas2r125 -2.37
GGUGCAGUUUCUCCUCUUUTT against Pla1a 2.09
GGAAUAUGACUUCAAGAUGTT against Lmnb2 4.28
GGCCUUCAUGGAUUAUACCTT against Serpinb9 2.09
GGGCCAAUAAAGAGGACAGTT against Aanat 2.38
GGUCGGCCAAUUACAAUGUTT against Eml4 2.16
GGUAUGCAGUGAAGAGGAUTT against Paqr9 2.52
GGCAGUAUCAAAGAAAUUGTT against Rps6ka3 3.43
GGAAAUAGUACAGAAACCATT against Mcph1 -2.44
GGCCUUACCAAAUGGAAGUTT against Ifih1 2.89
GGAAGACACUGGUUUCCAATT against 1700067P10Rik 2.62
GGCUGAACAAGAGAAACCATT against Ppdpf -2.49
GGUUGCUGGAUGUCAUCUCTT against Hpn -2.05
GGAGAUUGAUGAGCAUGCCTT against Rab40b -2.15
CCAAAAGUCACGUUUCUCATT against Per2 -2.09
GCAAAAGUGUAUCAUGAUGTT against Olfr1052 -2.17

From PubChem BioAssay AID1508600 (Functional Genomics Laboratory (NCATS/FGL), 2020)
